Assay results taken from PubChem BioAssay (Tox21).
Records with an inconclusive call do not appear. The source made the active and inactive calls. Unless noted, the call rests on the fitted dose curve; in most records, active means well fitted curve in the direction sought with a large enough effect in the repeat runs; inconclusive means weak or mixed curves; inactive means no such curve, though single readings can be large; an effect the other way counts as inactive or inconclusive.

Columns and labels:
[1] = target: Thyrotropin receptor (Homo sapiens) (UniProt P16473); assay: qHTS assay to identify small molecule agonists of the thyroid stimulating hormone receptor (TSHR) signaling pathway (AID 1224843; calls by dose curve; further: nearly all actives have a fitted effect of over 45% in size)
Summary of the method: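 Cell line HEK293 with TSHR; density 800/well. Exposure 30 min RT. Readout HTRF cAMP (cAMP-d2/anti-cAMP-cryptate), 1 h RT before reading.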

[2] = qHTS assay to identify small molecule agonists of the hypoxia (HIF-1) signaling pathway - cell viability counter screen (AID 1224844; calls by dose curve; further: nearly all actives have a fitted effect of over 50% in size; further: potency means the concentration at half of the fitted maximal effect)
Summary of the method: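 ME-180 HRE-bla cells, 2,000/well, 0.5% dialyzed FBS; 5 hr settle, 17 hr compound at 37C/5% CO2; CCF4-AM reporter read first, then CellTiter-Glo luminescence after 30 min RT.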

[3] = qHTS assay to identify small molecule agonists of H2AX (AID 1224845; active means well fitted activation curve with a large enough effect in the signal ratio in the repeat runs, not every such curve was filed as active; the % refers to the signal ratio)
Summary of the method: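 Wild-type CHO-K1 cells plated overnight, then exposed 3 hr at 37C to compounds at 15 concentrations (0.76% DMSO). Lysed, then HTRF anti-pH2AX(S139)-cryptate/anti-H2AX-d2 detection after 24 hr at room temperature; emissions 665 and 620 nm.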

[4] = qHTS assay to identify small molecule agonists of H2AX - cell viability counter screen (AID 1224847; calls by dose curve; further: top concentration of the series differs between compounds; nearly all actives have a fitted effect of over 30% in size)
Summary of the method: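 After overnight plating of 1000 CHO-K1 cells per well, a 15-concentration compound series was applied for 3 hr at 37C. Luminescence from CellTiter-Glo, read following 30 min at room temperature, reflected cell viability.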

[5] = qHTS RealTime-Glo MT Cell Viability Assay in HepG2 cells - 24 hour (AID 1224867); further: nearly all actives have a fitted effect of over 50% in size
Summary of the method: (§1)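 Cell number in HepG2 cultures estimated from NanoLuc luminescence generated by metabolic reduction of a prosubstrate by living cells. The homogeneous, nonlytic format allowed repeated reads at 0, 8, 16, 24, 32 and 40 h of compound exposure.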

[6] = qHTS RealTime-Glo MT Cell Viability Assay in HEK293 cells - 32 hour (AID 1224868); further: nearly all actives have a fitted effect of over 50% in size; further: potency means the concentration at half of the fitted maximal effect; on activity change, negative = cytotoxic: top concentration of the series differs between compounds
Summary of the method: (§2)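 Homogeneous bioluminescent viability format in HEK293 cells (600 cells/well). Following 5 h at 37 C/5% CO2, 23 nL compound was pintooled; the signal was measured repeatedly during 40 h incubation.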

[7] = A CellTox Green Cytotoxicity Assay to monitor cytotoxicity in HEK293 cells - 0 hour (AID 1224869); further: nearly all actives have a fitted effect of over 50% in size
Summary of the method: (§3)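 Nonlytic real-time cytotoxicity: HEK293 + CellTox Green reagent plated, 5 h preincubation, pintool compound addition (23 nL in DMSO), 37 C for 40 h, fluorescence measured at successive time points.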

[8] = qHTS RealTime-Glo MT Cell Viability Assay in HepG2 cells - 40 hour (AID 1224870); further: nearly all actives have a fitted effect of over 50% in size
Summary of the method: (§4)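 HepG2 cells mixed with RealTime-Glo MT reagents (NanoLuc plus cell-permeant prosubstrate) were seeded at 600 cells/well, incubated 5 h at 37 C/5% CO2, then pinned with compounds in DMSO; nonlytic luminescence tracked viability during 40 h treatment.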

[9] = A CellTox Green Cytotoxicity Assay to monitor cytotoxicity in HEK293 cells - 40 hour (AID 1224871); further: nearly all actives have a fitted effect of over 45% in size
Summary of the method: as §3

[10] = qHTS RealTime-Glo MT Cell Viability Assay in HEK293 cells - 16 hour (AID 1224872); further: nearly all actives have a fitted effect of over 50% in size; further: potency means the concentration at half of the fitted maximal effect; on activity change, negative = cytotoxicity: top concentration of the series differs between compounds
Summary of the method: as §2

[11] = qHTS RealTime-Glo MT Cell Viability Assay in HepG2 cells - 8 hour (AID 1224873); further: nearly all actives have a fitted effect of over 55% in size
Summary of the method: as §4

[12] = qHTS RealTime-Glo MT Cell Viability Assay in HEK293 cells - 40 hour (AID 1224874); details: RealTime-Glo luminescence; max response: hits give low values; further: nearly all actives have a fitted effect of over 50% in size
Summary of the method: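 Cells were seeded together with NanoLuc luciferase and a prosubstrate that viable cells reduce to a luciferase substrate. After a 5 h incubation at 37 C/5% CO2, compounds were added and luminescence was measured repeatedly during 40 h of treatment.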

[13] = A CellTox Green Cytotoxicity Assay to monitor cytotoxicity in HepG2 cells - 16 hour (AID 1224876); further: nearly all actives have a fitted effect of over 45% in size
Summary of the method: (§5)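 Read-out is fluorescence of a cyanine dye excluded from live cells that stains DNA of dead HepG2 cells, with signal proportional to cytotoxicity. Plates were read at 0, 8, 16, 24, 32 and 40 h after compound addition.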

[14] = qHTS RealTime-Glo MT Cell Viability Assay in HepG2 cells - 32 hour (AID 1224877); further: nearly all actives have a fitted effect of over 55% in size
Summary of the method: as §1

[15] = A CellTox Green Cytotoxicity Assay to monitor cytotoxicity in HepG2 cells - 24 hour (AID 1224878); further: nearly all actives have a fitted effect of over 45% in size; further: potency means the concentration at half of the fitted maximal effect
Summary of the method: as §5

[16] = A CellTox Green Cytotoxicity Assay to monitor cytotoxicity in HepG2 cells - 40 hour (AID 1224879); further: nearly all actives have a fitted effect of over 40% in size; further: potency means the concentration at half of the fitted maximal effect
Summary of the method: as §5

[17] = qHTS assay to identify small molecule agonists of the hypoxia (HIF-1) signaling pathway (AID 1224846; active means well fitted activation curve with a large enough effect in the signal ratio in the repeat runs, not every such curve was filed as active; the % refers to the signal ratio)
Summary of the method: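 Cell line: CellSensor HRE-bla ME-180; 2,000 cells/well; 0.5% dialyzed FBS; 5 h preincubation; DMSO compound pin transfer; 17 h, 37C, 5% CO2; CCF4-AM added; bla FRET signal scored for activation.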

[18] = A CellTox Green Cytotoxicity Assay to monitor cytotoxicity in HEK293 cells - 24 hour (AID 1224875); further: nearly all actives have a fitted effect of over 45% in size
Summary of the method: as §3

[19] = qHTS assay to identify small molecule antagonists of the estrogen related receptor (ERR) signaling pathway from Tox21 library (AID 1224848); further: nearly all actives have a fitted effect of over 50% in size
Summary of the method: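 Screening used an ERR reporter line supplied by NTP, exposed for 18 h at 37 C to library compounds delivered in DMSO. Signal was luciferase luminescence developed with ONE-Glo at room temperature for 30 min.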

[20] = qHTS assay to identify small molecule agonists of the estrogen related receptor (ERR) signaling pathway from Tox21 library (AID 1224849; calls by dose curve; further: nearly all actives have a fitted effect of over 15% in size); details: ERR reporter cell line, ONE-Glo luciferase, 18 h; at 92.4 µM (top of the series) unless noted
Summary of the method: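 ERR cells, 6 h pre-incubation 37 C/5% CO2; cpd in DMSO pinned; 18 h 37 C; ONE-Glo added, 30 min RT; luminescence read. Agonist mode, qHTS.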
On the % scale 0 is the no-effect control and ±100 the full control effect.

Sequence of Thyrotropin receptor (Homo sapiens) (P16473 whole entry, looked up): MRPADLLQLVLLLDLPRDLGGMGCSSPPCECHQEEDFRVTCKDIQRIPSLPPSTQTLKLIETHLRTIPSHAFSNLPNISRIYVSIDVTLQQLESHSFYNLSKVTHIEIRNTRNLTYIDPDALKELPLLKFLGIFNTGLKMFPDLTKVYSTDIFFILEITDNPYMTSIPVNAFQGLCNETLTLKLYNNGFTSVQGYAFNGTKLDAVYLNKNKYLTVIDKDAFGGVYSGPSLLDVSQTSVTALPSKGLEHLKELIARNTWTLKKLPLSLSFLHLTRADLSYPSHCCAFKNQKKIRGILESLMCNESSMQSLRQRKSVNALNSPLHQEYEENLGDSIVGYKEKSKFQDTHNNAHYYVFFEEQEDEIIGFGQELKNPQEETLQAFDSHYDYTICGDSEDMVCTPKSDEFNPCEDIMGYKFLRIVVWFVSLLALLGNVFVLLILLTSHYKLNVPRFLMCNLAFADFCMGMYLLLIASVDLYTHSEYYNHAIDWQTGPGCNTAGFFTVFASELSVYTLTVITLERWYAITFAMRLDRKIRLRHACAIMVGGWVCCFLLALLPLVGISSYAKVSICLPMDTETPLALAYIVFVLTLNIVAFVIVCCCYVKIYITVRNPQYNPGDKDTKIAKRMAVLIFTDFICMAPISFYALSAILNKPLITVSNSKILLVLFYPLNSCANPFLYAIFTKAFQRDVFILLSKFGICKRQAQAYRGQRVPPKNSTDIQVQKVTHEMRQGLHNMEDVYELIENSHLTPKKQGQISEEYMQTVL

CCn1cc(C(=O)O)c(=O)c2cc(F)c(N3CCNCC3)nc21
inactive: Potency [1] | Potency [2] | Potency [3] | Potency [4] | Potency [5] | Potency [6] | Potency [7] | Potency [8] | Potency [9] | Potency [10] | Potency [11] | max response [12] 10.3% | Potency [13] | Potency [14] | Potency [15] | Potency [16]

CC1CN(c2cc3c(cc2F)c(=O)c(C(=O)O)cn3-c2ccc(F)cc2F)CCN1 (centres undefined)
inactive: activation [1] -2.32% [at 8.39 µM] | activity change, negative = cytotoxicity [2] 5.19% [at 6.97 µM] | activation [17] 0.362% [at 7.01 µM] | activity change, negative = cytotoxicity [4] 1.23% [at 14 µM] | activity change, negative = cytotoxicity [5] 4.21% [at 6.97 µM] | activity change, negative = cytotoxic [6] 5.72% [at 6.97 µM] | cytotoxicity [7] -3.88% [at 6.97 µM] | activity change, negative = cytotoxic [8] 3.59% [at 6.97 µM] | cytotoxicity increase [9] -7.27% [at 6.97 µM] | activity change, negative = cytotoxicity [10] 6.7% [at 6.97 µM] | viability change, negative = cytotoxic [11] 1.58% [at 6.97 µM] | max response [12] 2.82% | activity change [18] -1.61% [at 6.97 µM, hits give high values] | cytotoxicity increase [13] 0.798% [at 6.97 µM] | activity change, negative = cytotoxic [14] 0.449% [at 6.97 µM] | cytotoxicity [15] -0.333% [at 6.97 µM] | cytotoxicity increase [16] 1.74% [at 6.97 µM]

C[Si](NC1CCCCC1)(NC1CCCCC1)NC1CCCCC1
active: Potency [2] 19.5 µM
inactive: Potency [1] | Potency [3] | Potency [4] | Potency [5] | Potency [6] | Potency [7] | Potency [8] | Potency [9] | Potency [10] | Potency [11] | max response [12] -24.6% | Potency [18] | Potency [13] | Potency [15] | Potency [16]

N#C/C(=C1\SCC(c2ccccc2Cl)S1)n1ccnc1 (centres undefined)
inactive: Potency [1] | Potency [2] | Potency [3] | outcome [17] | Potency [5] | Potency [7] | Potency [8] | Potency [9] | Potency [11] | Potency [18] | Potency [13] | Potency [14] | Potency [15] | Potency [16]

c1ccc(COCc2ccccc2)cc1
inactive: Potency [1] | Potency [2] | outcome [17] | Potency [4] | Potency [19] | activity change, positive = activation [20] 0.496% | Potency [6] | Potency [7] | Potency [8] | Potency [9] | Potency [10] | Potency [11] | Potency [18] | Potency [13] | Potency [14] | Potency [15] | Potency [16]

O=C(O)c1cccnc1C(=O)O
inactive: Potency [1] | Potency [2] | Potency [3] | Potency [4] | Potency [5] | Potency [6] | Potency [7] | Potency [8] | Potency [9] | Potency [10] | Potency [11] | max response [12] -1.78% | Potency [18] | Potency [13] | Potency [14] | Potency [15] | Potency [16]

Cc1ccccc1N1C(=O)c2cc(S(N)(=O)=O)c(Cl)cc2NC1C (centres undefined)
inactive: Potency [1] | Potency [2] | Potency [3] | Potency [4] | Potency [5] | Potency [6] | Potency [7] | Potency [8] | Potency [9] | Potency [10] | Potency [11] | max response [12] -9.78% | Potency [13] | Potency [14] | Potency [15] | Potency [16]

Cc1ccc(S)cc1
active: Potency [15] 17.4 µM | Potency [16] 17.4 µM
inactive: Potency [1] | Potency [2] | outcome [17] | Potency [4] | Potency [5] | Potency [6] | Potency [7] | Potency [8] | Potency [9] | Potency [10] | Potency [11] | max response [12] 4.48% | Potency [18] | Potency [13] | Potency [14]

O=C(CCCN1CCC(O)(c2ccc(Br)cc2)CC1)c1ccc(F)cc1
active: Potency [6] 9.52 µM | Potency [10] 9.52 µM | Potency [15] 23.9 µM | Potency [16] 23.9 µM
inactive: Potency [1] | Potency [2] | Potency [3] | Potency [4] | Potency [7] | Potency [11] | Potency [18]

CCCCCCCCCCCC[N+](C)(C)CC(=O)[O-]
inactive: Potency [1] | Potency [2] | Potency [3] | outcome [17] | Potency [5] | Potency [6] | Potency [7] | Potency [8] | Potency [10] | Potency [11] | max response [12] -3.41% | Potency [14]

COC(=O)[C@@H]1CC2=CC(=O)CC[C@]2(C)[C@@]23O[C@@H]2C[C@@]2(C)[C@@H](CC[C@@]24CCC(=O)O4)[C@H]13
inactive: Potency [1] | Potency [2] | Potency [3] | outcome [17] | Potency [5] | Potency [6] | Potency [7] | Potency [8] | Potency [9] | Potency [10] | Potency [11] | max response [12] 1.85% | Potency [18] | Potency [13] | Potency [14] | Potency [15] | Potency [16]

CN1CCCN=C1/C=C/c1cccs1
inactive: Potency [1] | Potency [2] | Potency [3] | Potency [4] | Potency [5] | Potency [6] | Potency [7] | Potency [8] | Potency [9] | Potency [10] | Potency [11] | Potency [18] | Potency [13] | Potency [15] | Potency [16]

OC(CCCN1CCCCC1)(c1ccccc1)c1ccccc1
inactive: Potency [1] | Potency [2] | Potency [3] | Potency [4] | Potency [19] | Potency [5] | Potency [6] | Potency [7] | Potency [8] | Potency [9] | Potency [10] | Potency [11] | max response [12] 0.842% | Potency [18] | Potency [13] | Potency [14] | Potency [15] | Potency [16]

CCCCCCCCCCOS(=O)(=O)O
inactive: Potency [1] | Potency [2] | Potency [3] | outcome [17] | Potency [5] | Potency [6] | Potency [7] | Potency [8] | Potency [10] | Potency [11] | max response [12] -3.11% | Potency [18] | Potency [13] | Potency [14] | Potency [15] | Potency [16]

O=C(O)Cc1ccc(-c2ccccc2)cc1
inactive: Potency [1] | Potency [2] | Potency [3] | Potency [5] | Potency [6] | Potency [7] | Potency [8] | Potency [10] | Potency [11] | Potency [18] | Potency [13] | Potency [14] | Potency [15] | Potency [16]

CCCCC(CC)CNCC(CC)CCCC (centres undefined)
inactive: Potency [1] | Potency [2] | outcome [17] | Potency [4] | Potency [19] | Potency [5] | Potency [6] | Potency [7] | Potency [8] | Potency [9] | Potency [10] | Potency [11] | max response [12] 8.85% | Potency [18] | Potency [13] | Potency [14] | Potency [15] | Potency [16]

CC1=C(C=O)C(C)(C)CCC1
inactive: Potency [1] | Potency [2] | Potency [3] | outcome [17] | Potency [5] | Potency [7] | Potency [8] | Potency [11] | Potency [13] | Potency [15] | Potency [16]

CNC(=O)N(c1ccccc1)c1ccccc1
inactive: Potency [1] | Potency [2] | outcome [17] | Potency [4] | activity change, positive = activation [20] -5.23% | Potency [5] | Potency [6] | Potency [7] | Potency [8] | Potency [10] | Potency [11] | Potency [18] | Potency [13] | Potency [14] | Potency [15] | Potency [16]

CC1(C)O[C@@H]2C[C@H]3[C@@H]4CCC5=CC(=O)C=C[C@]5(C)[C@H]4[C@@H](O)C[C@]3(C)[C@]2(C(=O)CO)O1
inactive: Potency [1] | Potency [2] | outcome [17] | Potency [4] | Potency [5] | Potency [6] | Potency [7] | Potency [8] | Potency [9] | Potency [10] | Potency [11] | max response [12] -1.67% | Potency [18] | Potency [14] | Potency [15] | Potency [16]
